Measured values taken from PubChem BioAssay AID376 (PDSP, 2006).
Several values for one entry are separate records, joined by “and”; a condition that tells them apart may be missing. Equal entries are not always repeated. Among all 2,000 compounds or so, about 250 (12%) were called active. The list comes from a sample in which actives are over-represented; it also holds similar structures and randomly drawn compounds. Values without a mark were called inactive. Cut-off read from the data, not from the text of the source: active = hERG blockade below about -20% or above about 20%; inactive = in between.

Target: Voltage-gated inwardly rectifying potassium channel KCNH2 (Homo sapiens) (UniProt Q12809)
Sequence (Q12809 whole entry, looked up): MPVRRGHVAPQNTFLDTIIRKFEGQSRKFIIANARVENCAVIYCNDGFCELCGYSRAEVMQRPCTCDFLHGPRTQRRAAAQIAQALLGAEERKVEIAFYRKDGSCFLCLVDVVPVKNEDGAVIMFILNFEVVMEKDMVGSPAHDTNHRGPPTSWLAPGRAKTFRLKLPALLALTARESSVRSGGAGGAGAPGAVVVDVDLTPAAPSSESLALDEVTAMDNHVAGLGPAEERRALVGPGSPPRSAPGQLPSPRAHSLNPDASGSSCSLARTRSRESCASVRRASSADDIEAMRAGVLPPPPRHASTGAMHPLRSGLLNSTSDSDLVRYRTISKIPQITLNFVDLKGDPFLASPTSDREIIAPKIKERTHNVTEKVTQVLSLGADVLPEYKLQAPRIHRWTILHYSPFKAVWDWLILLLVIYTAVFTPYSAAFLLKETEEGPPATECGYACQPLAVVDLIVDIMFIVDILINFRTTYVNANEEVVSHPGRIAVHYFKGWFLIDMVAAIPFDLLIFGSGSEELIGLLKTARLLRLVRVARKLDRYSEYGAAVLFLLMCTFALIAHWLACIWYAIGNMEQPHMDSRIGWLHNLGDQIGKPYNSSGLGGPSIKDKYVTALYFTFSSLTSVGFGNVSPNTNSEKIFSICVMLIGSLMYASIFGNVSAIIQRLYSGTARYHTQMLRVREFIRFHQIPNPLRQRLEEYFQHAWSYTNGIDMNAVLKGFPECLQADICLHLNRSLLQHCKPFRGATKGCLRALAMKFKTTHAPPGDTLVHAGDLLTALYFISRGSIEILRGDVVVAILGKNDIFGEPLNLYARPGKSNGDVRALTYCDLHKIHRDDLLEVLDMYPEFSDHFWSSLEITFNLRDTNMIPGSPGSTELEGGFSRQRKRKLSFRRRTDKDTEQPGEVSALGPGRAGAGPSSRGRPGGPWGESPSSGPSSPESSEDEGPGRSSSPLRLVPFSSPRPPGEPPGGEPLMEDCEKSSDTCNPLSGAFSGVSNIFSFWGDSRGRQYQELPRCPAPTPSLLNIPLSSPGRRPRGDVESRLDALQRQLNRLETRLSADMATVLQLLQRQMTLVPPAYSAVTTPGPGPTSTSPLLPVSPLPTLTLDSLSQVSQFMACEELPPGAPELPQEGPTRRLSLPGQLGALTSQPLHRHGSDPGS
Assay: KCNH2 potassium channel function modulators, cell-based (AID 376);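 note: 0% = buffer alone and 100% = reference blocker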
Details: hERG-expressing cells, channel activity single-concentration screen; concentration not given here

SMILES | hERG blockade
CC(CCC(=O)O)C1CCC2(C)C3C(=O)CC4C(C)(C)C(O)CCC4(C)C3C(=O)CC12C (stereo not given) | 2.84%
c1c[nH]c(CN2CCOCC2)n1 | 2.23%
CN(C)CCCN1c2ccccc2Sc2ccc3ccccc3c21 | 112% (active)
Clc1ccc(CN2CCCN(Cc3ccc(Cl)cc3)C2c2cc3ccccc3c3ccccc23)cc1 | -5.92%
O=CNc1ncn[nH]1 | -3.79%
CN(C)CCCCN1CCc2c(n(C)c3ccccc23)C1=O | -2.05%
c1ccc(CN2CCC3(CC2)SSC2(CCN(Cc4ccccc4)CC2)SS3)cc1 | 1.07%
O=C(O)C1C2CCC(O2)C1C(=O)NCc1cccnc1 (stereo not given) | -25.3% (active)
O=S(=O)(c1ccc2ccccc2c1)N1CCN(S(=O)(=O)c2ccc3ccccc3c2)CC1 | -1.84%
COc1ccc2cc1Oc1ccc(cc1)CC1c3c(cc(OC)c4c3Oc3cc5c(cc3O4)CCNC5C2)CCN1C (stereo not given) | 79.4% (active)
CC(=O)Nc1nc(NC(C)=O)c2[nH]c(CO)nc2n1 | 0.0402%
NCCNCC1CCNCC1 | -1.79%
N=C(N)c1ccc(C=Cc2ccc(C(=N)N)cc2)cc1 | 30.2% (active)
CCC1CCC2C3CC=C4CC(OC(C)=O)C(N)CC4(C)C3CCC12C (stereo not given) | 63.9% (active)
O=C1C2C3C=CC(C2C(=O)N1CN1CCSCC1)C1C2C(=O)N(CN4CCSCC4)C(=O)C2C31 (stereo not given) | 7.62%
O=C(O)CCC(=O)c1ccc2ccc3cccc4ccc1c2c34 | -66.6% (active)
COC(=O)c1cc(-c2ccc3ccccc3c2)[nH]c(=O)c1C#N | 2.57%
CC(O)(CNS(=O)(=O)c1ccccc1)c1ccccc1 (stereo not given) | -5.67%
c1ccc2nc(CCC3CCCCN3)ccc2c1 (stereo not given) | -2.95%
O=C(Nc1cccc(Cl)c1)Nn1cnnc1 | 10.3%
CN(C)Cc1ccc(-c2cc3onc(-c4ccccc4)c3c(=O)n2C)cc1 | 10.3%
O=[N+]([O-])c1cc(Cc2cc([N+](=O)[O-])c3cccnc3c2O)c(O)c2ncccc12 | -5.37%
O=c1c[n+](CCCC[n+]2cc(=O)o[nH]2)[nH]o1 | -2.64%
CN(C)CCCN=c1c2ccccc2n(C)c2[nH]c(=O)n(C)c(=O)c12 | 54.8% (active)
O=C(O)CCc1nc(-c2ccccc2-n2cccc2)no1 | 5.65%

SMILES | hERG blockade
N=C(N)SCCc1ccccn1 | -2.29% and 1.24%
COc1cc(C)cc2c(-c3c(O)cc(O)c4c3CC(C)NC4C)cc(-c3cc(-c4c(O)cc(O)c5c4CC(C)NC5C)c4cc(C)cc(OC)c4c3O)c(O)c12 (stereo not given) | 22.2% (active)
Oc1cc(O)c2c(c1)OC(c1ccc(O)c(O)c1)C(O)C2c1c(O)cc(O)c2c1OC(c1ccc(O)c(O)c1)C(O)C2 (stereo not given) | 10.6%
NC(N)=NN=Cc1ccc(O)c(C(=O)O)c1 | 7.85%
CN(CCc1ccccn1)c1ccc2c(c1)Cc1ccccc1-2 | 20.3% (active)
Oc1ccc(Cl)cc1C=Nc1cnc2ccccc2c1 | 9.11%
CN1CCN(CCCBr)CC1 | 25.3% (active)
CN(C)CCCNc1ncnc2nc[nH]c12 | 3.18%
CCOc1ccccc1Nc1ccc(N)cc1S(=O)(=O)O | 0.163%
COc1cccc(CSCC(=O)O)c1 | 3.08%
CC(C[n+]1ccccc1)=NN=C(N)N | 12.9%
O=C(CCN1CCCCC1)c1csc2ccccc12 | 6.4%
N#CNC(N)=Nc1ccc(Cl)cc1 | -2.36%
[O-][N+](CCO)(CCO)c1ncnc2nc[nH]c12 | 13%
CN1CCCN(C)C1c1cc([N+](=O)[O-])ccc1O | 11.9%
O=C(O)c1ccc(NS(=O)(=O)Cc2ccccc2)cc1 | 7.65%
O=C(O)c1cscc1Cc1cccs1 | -9.17%
Nc1ncnc2nn(C3OC(CO)C(O)C3O)nc12 (stereo not given) | 13.3%
COc1ccc(Br)c2c1CC(C(=O)O)CC2 (stereo not given) | -1.02%
C[N+](C)(C)c1ncnc2c1ncn2C1CCCCO1 (stereo not given) | -24.9% (active)
Cn1c(=O)c2[nH]c(CCS)nc2n(C)c1=O | 5.6%
O=S(=O)(O)C(CO)c1ccccc1 (stereo not given) (tested in a mixture with another compound) | 13.2%
Clc1ccc2c(c1)N(CCCN1CCCC13CCCCC3)c1ccccc1S2 | 4.63%
CS(=O)(=O)c1ccc(C=NNC(N)=S)cc1 | -0.277%
C=C(C)CNCCN | -5.55%

SMILES | hERG blockade
Clc1nc(NCCc2ccccc2)c2ncn(-c3ccccc3)c2n1 | 34.7% (active)
CCCn1cnc2c(SCc3ccc(Cl)cc3)nc(N)nc21 | -2.91%
COC(=O)C1(C)CCC(c2ccc(C)cc2)=C(CC(=O)O)C1 (stereo not given) | -13.4%
CCC(=O)Nc1ncnc2ncn(C(=O)CC)c12 | 12.6%
C[N+](C)(C)CC(=O)NN=Cc1ccncc1 | -9.76%
CC(=O)C1(N=Nc2ccc(S(N)(=O)=O)cc2)CCOC1=O (stereo not given) | -10.6%
NC1=C(O)C(=O)C(c2c[nH]c3ccc(OCc4ccccc4)cc23)O1 (stereo not given) | 12.8%
O=C(O)CC(Cc1ccccc1)C(=O)O (stereo not given) | 6.37%
Cc1ccc(NC(c2ccccc2)c2ccc3cccnc3c2O)cc1 (stereo not given) | -7.23%
CSC(CC(=O)O)C(=O)O (stereo not given) | -18%
Cc1[nH]c2c(C)ccc(C)c2c1CC(=O)O | -7.4%
OC(COc1cccc2ccccc12)CN1CCOCC1 (stereo not given) | 2.26%
Cc1ccc(S(=O)(=O)OC2CCN(C)CC2)cc1 | -11.1%
Clc1ccccc1NN(Cc1ccncc1)c1ccccc1Cl | 9.21%
COC1C=COC2(C)Oc3c(C)c(O)c4c(O)c(c(CN(C)C)c(O)c4c3C2=O)NC(=O)C(C)=CC=CC(C)C(O)C(C)C(O)C(C)C(OC(C)=O)C1C (stereo not given) | 16.3%
O=C(O)CN(CCN(CC(=O)O)CC(=O)O)CC(=O)O.[Cu+2] | 1.62%
CC1CCC2C(C)C3C(CC4C5CC=C6CC(O)CCC6(C)C5CC(O)C43C)N2C1 (stereo not given) | -3.2%
c1ccc2c[n+](CCCC[n+]3ccc4ccccc4c3)ccc2c1 | 22% (active)
NS(=O)(=O)c1ccc(N=Nc2ccc(O)c(C(=O)O)c2)cc1 | -6.41%
O=C(O)C1C(C(=O)Nc2ccc3c(c2)Cc2ccccc2-3)C2(Cl)C(Cl)=C(Cl)C1(Cl)C2(Cl)Cl (stereo not given) | 10.6%
CC(C)(N)C(=O)NC1C(=O)N2C1SC(C)(C)C2C(=O)O (stereo not given) | -3.34%
CCOC(=O)Cn1c(C(F)(F)F)nc2nc(Cl)c(Cl)nc21 | 13.4%
OCCSCc1cc(Cl)cc(Cl)c1O | 6.93%
CC(N)C(C)Cc1ccccc1 (stereo not given) | 8.67%
CCc1ccc2c(c1)N(CC(C)CN(C)C)c1ccccc1S2 (stereo not given) | 25.4% (active)

SMILES | hERG blockade
CN(C)c1ccc(C(=C2C=CC(=[N+](C)C)C=C2)c2c(O)c(S(=O)(=O)[O-])cc3cc(S(=O)(=O)O)ccc23)cc1 | 8.17%
CN(C)CCCSc1nc2ccccc2[nH]1 | -13.7%
O=C(O)c1ccc(C(=O)O)c(C(=O)O)c1.[NH-]C1CCCCC1[NH-].[Pt+2] | 23.7% (active)
Nc1nc(C(=O)O)c(N=Nc2ccccc2)c(=O)[nH]1 | 33.3% (active)
Clc1ccccc1NN(Cc1ccccn1)c1ccccc1Cl | 7.97%
CCn1c(CCCc2nc3c([nH]2)c(=O)n(C)c(=O)n3C)nc2c1c(=O)n(C)c(=O)n2C | 25.2% (active)
CN(C)CCC=C1c2ccccc2C=Cc2ccccc21 | 15.1%
CN(C)CC(O)c1ccc(Cl)c2ccccc12 (stereo not given) | 28.3% (active)
NS(=O)(=O)c1ccc(N=Nc2ccc[nH]c2=O)cc1 | 16%
O=[N+]([O-])c1cc(Cl)cc2c1nc(NCCO)c1ccccc12 | 38% (active)
O=C1C(Cl)=C(Nc2ccc(S(=O)(=O)Nc3ccccn3)cc2)C(=O)c2ccccc21 | 9.57%
NC(=O)C1CCCN1Cc1ccc2c(c1)OCO2 (stereo not given) | -14.4%
NS(=O)(=O)c1ccc(N=Nc2c[nH]c(=O)c(O)c2)cc1 | 14%
OC(CCN1CCCCC1)(c1ccccc1)c1ccccc1 | 11.6%
Cc1ncc(CSc2ccccc2N)c(CO)c1O | -7.6%
CC(C)(C)c1ccc(CN2CCN(C(c3ccccc3)c3ccc(Cl)cc3)CC2)cc1 (stereo not given) | 23.1% (active)
CC(CCC(=O)O)(c1ccc(O)cc1)c1ccc(O)cc1 | 4.36%
CC(C)C(C(=O)O)N1C(=O)c2ccccc2C1=O (stereo not given) | 5.91%
O=C(O)CCC1(C(=O)O)CCC(=O)c2ccccc21 (stereo not given) | 6.22%
O=C(c1no[n+]([O-])c1C(=O)c1csc2ccccc12)c1csc2ccccc12 | 18.4%
O=C1c2ccccc2C(=O)N1CC1(C(=O)O)NCCS1(=O)=O (stereo not given) | 4.44%
O=C(O)CSc1ccc([N+](=O)[O-])cc1[N+](=O)[O-] | 2.18%
O=C(O)CCC(C(=O)O)N1C(=O)C2C3CCC(C3)C2C1=O (stereo not given) | 7.54%
Cc1ccc(CN2CCN(Cc3ccc(C)o3)C(C)C2)o1 (stereo not given) | 0.417%
NC(Cc1ccnnc1)C(=O)O (stereo not given) | -0.431%
